The list is not random: actives were taken first. Their share in the collection is about 2.9%.
NadD inh: NadD (S. aureus) enzyme inhibition. purified NadD enzyme, colorimetric absorbance read-out. inhibition, % at 20 µM. hit rate 0.78% among 360,000; in the data active = inhibition above about 26%
GRK2 inh: human GRK2 inhibition via aptamer displacement | bead flow cytometry, FAM-aptamer displacement from GRK2 | hit rate 0.59% among 330,000 | inhibition of aptamer binding, % at 10 µM;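 active = inhibition of aptamer binding above 40%, roughly 3 SD of noise, on plates passing a quality check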;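 also: median bead fluorescence of bound FAM aptamer so fluorescent compounds give negative values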
B2AR ag: human beta-2 adrenergic receptor agonism by FAP; hit rate 0.43% among 340,000; Am2.2-beta2AR cells, FAP receptor internalization, flow cytometry; P07550; AID 504454; response, % (concentration not given with the values);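 active = response above a set limit, near 3 SD of response in nonfluorescent compounds, cut at about 42% in these data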
Granule exo inh: blocks lytic granule exocytosis. hit rate 0.66% among 360,000. inhibition, % at 10 µM. AID 651702. TALL-104 LAMP-1 surface exposure, flow cytometry; cells stimulated with thapsigargin and PMA;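 active = inhibition above about 55%, limit read from the data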
PP1 inh: PP1-alpha (human) inhibition in PP5 counter-screen; purified PP1alpha, OMFP fluorescence; AID 2235; hit rate 0.9% among 320,000; P62136; inhibition, % at 6.7 µM;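 active = inhibition above the mean inhibition of all tested compounds plus 3 SD, computed separately for each screening campaign, cut at about 15% in these data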
* = called active by the depositor; . = not tested or not shown; ! = not active in a repeat.

SMILES	NadD inh	GRK2 inh	B2AR ag	Granule exo inh	PP1 inh
CCCCC(=O)N/N=C/c1ccc(Sc2cccc3cccnc23)o1	10	1	49*	1	2
C=CCN1C(=O)C(O)(CC(=O)c2ccc(-n3cccc3)cc2)c2ccccc21 (configuration not stated)	27*	1	-2	-1	14
Cc1ccc2c(c1)c1c3n2CCCNC3CCC1 (configuration not stated)	1	0	10	0	-8
O=C(NCCC1CCCCN1S(=O)(=O)c1ccc(F)cc1)C(=O)NCC1CCCO1 (configuration not stated)	-2	1	-2	-7	-2
Cc1cc(/C=C2\SC(=S)NC2=O)c(C)n1-c1cccc(O)c1	30*	0	-5	-1	8
O=C(C[n+]1cccc(C(=O)N/N=C/c2cccc([N+](=O)[O-])c2)c1)c1ccccc1	0	.	-7	0	.
C=CCn1c2ccccc2c(=O)c2cc(C#Cc3ccccn3)ccc21	2	12	11	10	5
O=C(c1ccc(Cn2cc([N+](=O)[O-])cn2)o1)N1CCCCCC1	-8	1	-4	-3	-5
CCN(CC)S(=O)(=O)c1ccc(Cl)c(NC(=O)COC(=O)/C=C/c2ccc(O)c(OC)c2)c1	-11	100*	-6	0	2
Nc1ccc(Br)c2c1C(=O)c1ccccc1C2=O	.	8	.	.	3
Cc1ccc(C)c(C(=O)CCC(=O)OCn2nnc3ccccc3c2=O)c1	-1	0	-3	-2	1
CCCCCOc1ccc(/C(C)=N/NC2=NCCN2)cc1	-7	0	15	35	1
CCNc1cc2n(c(=O)n1)CCc1cc(OC)c(OC)cc1-2	-6	1	-16	-8	-1
Cc1ccc(Cl)cc1NC(=O)c1cccc(OC(F)F)c1	-5	3	-3	-1	1
CC(=O)Nc1cc(-c2ccccc2N(C)C)cn2c(-c3cccc(C(F)(F)F)c3)cnc12	14	.	.	27	.
c1ccc(Oc2nc(-c3ccccn3)nc3ccccc23)cc1	0	3	-10	-2	16*
COc1ccc(CCNS(=O)(=O)c2ccc3c(c2)OCCO3)cc1OC	0	0	18	0	-3
Cc1cccnc1NC(=O)CNC(=O)C1CCCCC1	7	0	0	-4	-2
Cc1sc(-n2c(C)cc(/C=C3\SC(=S)NC3=O)c2C)c(C#N)c1C	25*	6	-6	-3	12
CCOC(=O)c1sc(NC(=O)c2cc(-c3ccccc3)nc3ccccc23)c(C#N)c1C	39*	0	39	10	-3
CCN(C[C@H]1N[C@@](C)(C(=O)OC)[C@H]2C(=O)N(C)C(=O)[C@@H]12)C(=O)C1CCCCC1	0	17	-10	0	.
Cc1ccccc1NC(C)C(=O)N/N=C/c1c[nH]c2ccccc12 (configuration not stated)	-12	0	2	0	2
CO/N=C/C(C#N)=C/c1cc(C(=O)c2ccccc2)cn1C	-15	0	-2	3	1
O=C(N/N=C/c1cc([N+](=O)[O-])ccc1O)c1cc(-c2ccccc2)nc2ccccc12	31*	8	2	-7	1
CC(=O)Nc1cccc(C(=O)NC(C)c2ccc(S(N)(=O)=O)cc2)c1 (configuration not stated)	2	0	1	2	-1
SMILES	NadD inh	GRK2 inh	B2AR ag	Granule exo inh	PP1 inh
Cc1cccc(CN2C(=O)/C(=C\c3ccc(C(=O)NCCN4CCOCC4)cc3)Sc3ccccc32)c1	-5	0	46*	12	0
CCn1cc([N+](=O)[O-])c(C(=O)N2N=C(c3ccc4ccccc4c3)CC2c2cc(Br)ccc2O)n1 (configuration not stated)	40*	4	2	7	4
COc1ccc(OC)c2c1C(=O)C(Cl)=C(Cl)C2=O	-1	3	97*	93*	2
CCc1ccc(CN(C)C(=O)c2cc(COc3ccc(OC)cc3Cl)on2)nc1	0	1	7	-1	-1
Cc1ccc(S(=O)(=O)N2[C@@H](c3ccccc3)C(C(=O)O)=CC[C@H]2c2ccc(C(C)C)cc2)cc1	10	0	-11	-4	15*
NC(=S)NNc1ccc(Cl)c(Cl)c1	7	1	0	68*	-5
COc1ccc(OC)c(S(=O)(=O)Nc2cccc3ccc(O)cc23)c1	-8	3	1	-1	1
CCCc1[nH]n(-c2ccc([N+](=O)[O-])cc2)c(=O)c1C=NCCc1c[nH]c2ccccc12	-5	0	0	90*	-5
Cc1ccc(-c2ccc(/C=C/C(=O)c3ccccc3)o2)cc1	6	14	13	68*	3
COC(C[C@@H](O)CC(=O)COCc1ccccc1)OC	-7	.	-4	0	.
COc1ccccc1OCCCOc1cccc(/C=C2\SC(=O)NC2=O)c1	-1	0	12	4	16*
O=C1NC(=Nc2cccc(O)c2)S/C1=C\c1cccc([N+](=O)[O-])c1	8	0	5	8	17*
Cc1ccc(-c2ccc(C(=O)NCc3ccc(Cl)cc3)o2)c2ccccc12	27*	1	12	14	9
O=C(c1cc(C2CC2)nn1-c1ccccc1)N1CCN(S(=O)(=O)c2c(F)cccc2F)CC1	-3	0	0	0	-1
CCOC(=O)C(=O)N(C)c1c(CC)nc2c(OCc3cccc(OC)c3)cccn12	3	.	.	-12	.
O=c1c2c(-c3ccccc3)csc2nc2c3ccccc3c(NCCN3CCOCC3)nn12	24	.	107*	67*	.
CN(C)c1nc(SCC(=O)Nc2ccc(Cl)c(Cl)c2)nc(N2CCOCC2)n1	-1	1	3	74*	1
c1ccc(Cn2cc(-c3ccccc3)cn2)cc1	-3	6	-11	-3	0
CN1C(=O)/C(=C/c2ccc(C(=O)Nc3ccc(O)cc3C(=O)O)cc2)SC1=S	40*	1	-4	2	-1
Cc1ccc(-c2nc3ccccc3o2)cc1NC(=S)NC(=O)/C=C/c1ccco1	26	0	0	0	1
CN(C)c1cc[n+](CC(=O)Nc2ccc(Oc3ccccc3)cc2)cc1	-10	0	-7	4	0
Cc1cc2c(=Cc3ccc(N(C)C)cc3)c3ccccc3n2[n+]1C	-2	.	-195	5	.
CCN1CCc2nc(SCC(=O)Nc3ccc(OC)cc3)c(C#N)cc2C1	2	3	3	-4	3
c1cc(SC2CCCCC2)cc(-c2nc3cnccn3c2NC2CCCCC2)c1	17	0	50*	-1	.
N#C/C(=C\c1cccc([N+](=O)[O-])c1)c1nnc2n1CCCCC2	-1	100*	-11	4	1
O=C(NCc1ccccc1)C1c2ccccc2OCC(=O)N1CC(F)(F)F (configuration not stated)	4	.	.	-3	.
COc1ccc(C=C2C=C(C(C)(C)C)C(=O)C(C(C)(C)C)=C2)cc1OC	-1	13	76*	55	-3

Screens deposited in PubChem by several laboratories.
